Our source for the cytotoxicity call values is the antibiotic and cytotoxicity screens of Wong et al. (2023).

Hit rate of the full screen: of about 39,000 compounds, about 3,300 (8.5%) were called active. What follows is part of a selection rich in actives, with near analogues and random picks from the rest.

For the assay, the system named is HepG2. Kind of assay: cytotoxicity call (relative viability < 0.9). Conditions: 10 µM.
On to `Cc1noc(C)c1S(=O)(=O)N(C)C[C@@H]1Oc2ccc(NS(=O)(=O)c3ccccc3)cc2C(=O)N([C@H](C)CO)C[C@@H]1C`, for which the cytotoxicity call is “inactive”. For `C[C@H](O)C#Cc1ccc2c(c1)O[C@@H](CN(C)C(=O)Nc1ccccc1)[C@@H](C)CN([C@@H](C)CO)S2(=O)=O` the value was “inactive”. For `COc1c(O)cc2c(c1O)[C@@H]1O[C@H](CO)[C@@H](O)[C@H](O)[C@H]1OC2=O`, the cytotoxicity call was “inactive”. In the case of `C[C@@H]1CN([C@@H](C)CO)C(=O)Cc2cc(NC(=O)CCCN(C)C)ccc2O[C@@H]1CN(C)Cc1ccc(Oc2ccccc2)cc1`, the cytotoxicity call was “active”.

For `CO[C@H]1CN(C)C(=O)c2ccc(NC(=O)C3CC3)cc2OC[C@@H](C)N(C(=O)CN2CCOCC2)C[C@H]1C`, the cytotoxicity call was “inactive”. For `C[C@@H]1CN([C@H](C)CO)C(=O)c2cc(NC(=O)Nc3ccc(F)cc3)ccc2O[C@H]1CN(C)Cc1ccc(C(F)(F)F)cc1` the value was “active”; for `C[C@H]1CN([C@@H](C)CO)C(=O)Cc2cc(NS(=O)(=O)c3ccc(F)cc3)ccc2O[C@H]1CN(C)Cc1ccc(Oc2ccccc2)cc1`, “active”.

As for `C=c1cc(C)ccc1=C1NN=C(NC(C)=O)O1`, the cytotoxicity call was “inactive”. Turning to `NC[C@H]1CCCN(C(=O)Nc2ccc(Oc3ccccc3)cc2)C1`, the cytotoxicity call is “inactive”. For `C[C@H](CO)N1C[C@H](C)[C@@H](CN(C)Cc2ccc(-c3ccccc3)cc2)Oc2ccc(NC(=O)NC3CCCCC3)cc2C1=O` the value was “inactive”; for `Cc1noc(C)c1NC(=O)Nc1ccc2c(c1)C(=O)N([C@H](C)CO)C[C@H](C)[C@@H](CN(C)Cc1ccc(Cl)c(Cl)c1)O2`, “inactive”. For the compound `C[C@@H]1CN([C@@H](C)CO)C(=O)Cc2cc(NC(=O)Cc3ccccc3)ccc2O[C@@H]1CN(C)S(=O)(=O)c1cccs1`, the cytotoxicity call was “active”. Regarding `C[C@H](CO)N1C[C@H](C)[C@H](CN(C)Cc2ccncc2)Oc2ccc(NS(=O)(=O)c3cccs3)cc2C1=O`, the cytotoxicity call is “inactive”. Regarding `C[C@H]1CN([C@@H](C)CO)C(=O)c2cccc(NC(=O)c3nc4ccccc4s3)c2O[C@H]1CN(C)Cc1ccc(C(=O)Nc2ccccc2N)cc1`, the cytotoxicity call is “inactive”.

Regarding `CN1CCN(C(=O)C[C@@H]2CC[C@@H]3[C@@H](COc4ccc(NC(=O)c5cscn5)cc4C(=O)N3C)O2)CC1`, the cytotoxicity call is “inactive”. Regarding `C[C@H](CO)N1C[C@H](C)[C@@H](CN(C)C(=O)c2ccncc2)OCCCC[C@H](C)Oc2ccc(NS(=O)(=O)c3cn(C)cn3)cc2C1=O`, the cytotoxicity call was “inactive”. Consider `C[C@H]1CN([C@@H](C)CO)C(=O)Cc2cc(NC(=O)Nc3ccc(F)cc3)ccc2O[C@@H]1CN(C)Cc1ccc(Cl)c(Cl)c1`, for which the cytotoxicity call was “active”. As for `C[C@H]1CN([C@@H](C)CO)C(=O)Cc2cc(NC(=O)Nc3cccc4ccccc34)ccc2O[C@@H]1CN(C)Cc1ccccc1`, the cytotoxicity call was “inactive”.

As for `C=C1C[C@]23CC[C@@H]4[C@@](C)(CCC[C@@]4(C)C(=O)O)[C@H]2CC[C@H]1C3`, the cytotoxicity call was “active”. For `CCCNC(=O)N1C[C@H](O)COC[C@H]2O[C@H](CC(=O)NCCCN3CCOCC3)CC[C@@H]21` the value was “active”.

Consider `C[C@H]1CN([C@@H](C)CO)C(=O)c2cc(NC(=O)Nc3ccccc3)ccc2O[C@H]1CN(C)Cc1ccc(C(=O)Nc2ccccc2N)cc1`, for which the cytotoxicity call was “inactive”. In the case of `C[C@@H]1CN([C@H](C)CO)C(=O)c2cccc(NC(=O)Nc3ccc(C(F)(F)F)cc3)c2O[C@@H]1CN(C)C(=O)Nc1ccc(F)cc1`, the cytotoxicity call is “inactive”. For `COc1ccccc1NC(=O)N(C)C[C@H]1OCc2ccccc2-c2c(n(C)c3ccccc23)C(=O)N([C@H](C)CO)C[C@@H]1C` the value was “inactive”. For `C[C@H]1CCCCO[C@H](CN(C)C(=O)Cc2ccccc2)[C@@H](C)CN([C@@H](C)CO)C(=O)c2cc(NC(=O)Nc3ccc4c(c3)OCO4)ccc2O1` the value was “inactive”; for `Cc1cc([N+](=O)[O-])nn1CC(=O)NC(C)C`, “inactive”; for `CCCC#Cc1ccc2c(c1)O[C@H](CN(C)S(=O)(=O)c1cccc(OC)c1)[C@H](C)CN([C@@H](C)CO)S2(=O)=O`, “inactive”. On to `COc1ccc(CN(C)C[C@H]2OCCCC[C@@H](C)Oc3ccc(NC(=O)NC4CCCCC4)cc3C(=O)N([C@H](C)CO)C[C@H]2C)cc1`, for which the cytotoxicity call was “active”.

On to `Cc1ccc(S(=O)(=O)N2C[C@@H](O)COC[C@H]3O[C@H](CC(=O)NCCCN(C)C)CC[C@@H]32)cc1`, for which the cytotoxicity call was “inactive”. As to `C[C@@H]1CCCCO[C@H](CN(C)C(=O)Nc2ccccc2)[C@@H](C)CN([C@@H](C)CO)C(=O)c2cc(NC(=O)c3ccccc3)ccc2O1`, the cytotoxicity call was “inactive”. Consider `C[C@@H]1CCCCO[C@H](CN(C)S(=O)(=O)c2ccccc2)[C@H](C)CN([C@@H](C)CO)C(=O)c2cc(NC(=O)NC3CCCCC3)ccc2O1`, for which the cytotoxicity call was “inactive”. As to `C[C@H]1CN([C@@H](C)CO)C(=O)c2c(c3ccccc3n2C)-c2ccccc2CO[C@H]1CN(C)C(=O)Nc1cccc(C(F)(F)F)c1`, the cytotoxicity call is “inactive”. Take `O=C(O)c1n[nH]c2c1CCCC2`: the cytotoxicity call is “inactive”. Regarding `Cc1c(C(=O)Nc2ccc3ccccc3c2)oc2ccccc12`, the cytotoxicity call was “active”. As to `CC(C)C[C@@H](N)C(=O)N[C@H]1C(=O)N[C@@H](CC(N)=O)C(=O)N[C@H]2C(=O)N[C@H]3C(=O)N[C@H](C(=O)N[C@H](C(=O)O)c4cc(O)cc(O)c4-c4cc3ccc4O)[C@H](O)c3ccc(c(Cl)c3)Oc3cc2cc(c3O[C@@H]2O[C@H](CO)[C@@H](O)[C@H](O)[C@H]2O[C@H]2C[C@](C)(N)[C@H](O)[C@H](C)O2)Oc2ccc(cc2Cl)[C@H]1O`, the cytotoxicity call is “inactive”.

Consider `C[C@@H]1CCCCO[C@@H](CN(C)C(=O)c2ccncc2)[C@H](C)CN([C@H](C)CO)C(=O)c2cc(NS(=O)(=O)c3cn(C)cn3)ccc2O1`, for which the cytotoxicity call was “inactive”.

As to `C[C@H]1CN([C@@H](C)CO)C(=O)Cc2cc(NC(=O)c3ccncc3)ccc2O[C@@H]1CN(C)S(=O)(=O)c1ccc(F)cc1`, the cytotoxicity call is “inactive”.

Take `[Fe+3].CC/1=C(CCC(=O)O)/C/2=C/c3[nH]c(c(c3CCC(=O)O)C)/C=C/3\N=C(/C=C/4\N=C(\C=C1/N2)C(=C4C)C=C)C(=C3C)C=C`: the cytotoxicity call was “active”. For `Nc1nc2nc[nH]c2c(=O)[nH]1`, the cytotoxicity call is “inactive”. As to `C[C@@H]1CN([C@H](C)CO)C(=O)c2cc(NC(=O)Nc3cccc4ccccc34)ccc2O[C@@H]1CN(C)Cc1ccc(C(=O)O)cc1`, the cytotoxicity call was “inactive”. As for `C=C[C@](C)(O)CC/C=C(\C)C(=O)O[C@@H]1[C@@H](O[C@@](C)(C=C)CC/C=C(\C)C(=O)O[C@H]2C[C@@]3(C(=O)O[C@H]4OC[C@@H](O[C@H]5O[C@@H](CO)[C@@H](O)[C@@H](O[C@H]6O[C@@H](CO)[C@@H](O[C@H]7O[C@@H](CO)[C@@H](O)[C@@H](O)[C@@H]7O)[C@@H](O)[C@@H]6O)[C@@H]5O)[C@@H](O)[C@@H]4O)[C@@H](O)C[C@@]4(C)C(=CC[C@H]5[C@@]6(C)CC[C@@H](O[C@H]7O[C@@H](CO)[C@@H](O[C@H]8O[C@@H](CO)[C@@H](O)[C@@H](O[C@H]9OC[C@@H](O)[C@@H](O)[C@@H]9O)[C@@H]8O)[C@@H](O)[C@@H]7O)C(C)(C)[C@@H]6CC[C@@]54C)[C@@H]3CC2(C)C)OC[C@@H](O)[C@H]1O`, the cytotoxicity call was “active”. Regarding `CCS(=O)(=O)Nc1ccc2c(c1)C(=O)N(C)[C@@H]1CC[C@@H](CC(=O)NCc3ccccc3F)O[C@H]1CO2`, the cytotoxicity call is “inactive”. Take `C[C@H](CO)N1C[C@H](C)[C@@H](CN(C)C(=O)Nc2ccc(C(F)(F)F)cc2)OCCCC[C@H](C)Oc2ccc(NC(=O)NC3CCCCC3)cc2C1=O`: the cytotoxicity call was “inactive”. For `COc1ccc(NC(=O)Nc2ccc3c(c2)C(=O)N([C@@H](C)CO)C[C@@H](C)[C@@H](CN(C)Cc2ccccc2)OCCCC[C@H](C)O3)cc1` the value was “inactive”. Regarding `c1cc[n+](C[n+]2ccccc2)cc1`, the cytotoxicity call is “inactive”. Take `CC12C=CC(=O)C=C1CCC1C2C(=O)CC2(C)C1CCC2(O)C(=O)CO` (stereo not drawn): the cytotoxicity call was “inactive”.

Turning to `C[C@@H]1CN([C@@H](C)CO)C(=O)c2cccc(NC(=O)Nc3ccc(F)cc3)c2O[C@H]1CN(C)Cc1ccc(-c2ccccc2)cc1`, the cytotoxicity call is “inactive”.
